Laboratory results taken from PubChem BioAssay AID1159580 (chemical genetic matrix, 2015).
Among all 5,500 compounds or so, about 2,000 (36%) were called active. Inconclusive results (about 18%) are left out. No stated cut-off is given here; in the data, active means normalized growth mostly below about 0.91 (no sharp cut-off); inconclusive means no clear call, values can overlap the other calls; inactive means mostly above about 0.92. This is one part of the list.

Test: chemical genetic growth profiling, strain panel (AID 1159580);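 further: tested at 20 µM; growth read once vehicle control cultures reached saturation at 30 °C; 1 = growth at the plate median or of vehicle wells; lower values mean less growth of the strain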
Details: S. cerevisiae deletion strains, growth OD

Measured: normalized growth

Cc1cc(OC(=O)N2CCCCC2)c(C(C)C)cc1[N+](C)(C)C
inactive: locus YAL021C, strain ccr4, active compounds read low 0.994 | locus YAL026C, strain drs2, active compounds read low 1.03 | locus YAL030W, strain snc1, active compounds read low 1.01 | locus YBL061C, strain skt5, active compounds read low 1.01 | locus YBR009C, strain hhf1, active compounds read low 0.992 | locus YBR023C, strain chs3, active compounds read low 1.01 | locus YBR171W, strain sec66, active compounds read low 1.01 | locus YBR231C, strain swc5, active compounds read low 1.02 | locus YBR279W, strain paf1, active compounds read low 1.01 | locus YCL011C, strain gbp2, active compounds read low 0.998 | locus YCL016C, strain dcc1, active compounds read low 0.987 | locus YCL069W, strain vba3, active compounds read low 1 | locus YCR088W, strain abp1, active compounds read low 1.01 | locus YDL005C, strain med2, active compounds read low 1.02 | locus YDL040C, strain nat1, active compounds read low 1.01 | locus YDR001C, strain nth1, active compounds read low 1.01 | locus YDR069C, strain doa4, active compounds read low 1.03 | locus YDR137W, strain rgp1, active compounds read low 1.03 | locus YDR159W, strain sac3, active compounds read low 1.06 | locus YDR195W, strain ref2 0.997 | locus YDR297W, strain sur2, active compounds read low 1.01 | locus YDR334W, strain swr1, active compounds read low 1 | locus YDR335W, strain msn5, active compounds read low 1.01 | locus YDR392W, strain spt3, active compounds read low 0.995 | locus YEL003W, strain gim4, active compounds read low 1.01 | locus YEL037C, strain rad23, active compounds read low 1 | locus YEL061C, strain CIN8 (second series), active compounds read low 1.01 | locus YER015W, strain faa2, active compounds read low 1 | locus YER016W, strain bim1, active compounds read low 1.01 | locus YER111C, strain swi4, active compounds read low 1.01 | locus YER155C, strain BEM2 (second series), active compounds read low 0.998 | locus YFR010W, strain ubp6, active compounds read low 1.02 | locus YGL167C, strain pmr1, active compounds read low 1.01 | locus YGL173C, strain kem1, active compounds read low 1.02 | locus YGL227W, strain vid30, active compounds read low 0.999 | locus YGL240W, strain doc1, active compounds read low 1.02 | locus YGL253W, strain hxk2, active compounds read low 1.01 | locus YHR013C, strain ard1, active compounds read low 0.995 | locus YHR027C, strain rpn1, active compounds read low 1.01 | locus YHR030C, strain SLT2, active compounds read low 1 | locus YHR079C, strain IRE1, active compounds read low 1.01 | locus YHR142W, strain chs7, active compounds read low 0.986 | locus YJL092W, strain hpr5, active compounds read low 1.01 | locus YJL095W, strain BCK1 (second series), active compounds read low 1 | locus YJL095W, strain BCK1, active compounds read low 1.01 | locus YJL115W, strain asf1, active compounds read low 1.02 | locus YJL129C, strain trk1, active compounds read low 1.03 | locus YJL154C, strain vps35, active compounds read low 1.01 | locus YJL164C, strain tpk1, active compounds read low 1 | locus YJL166W, strain qcr8, active compounds read low 1.05 | locus YJR066W, strain TOR1, active compounds read low 0.911 | locus YKL160W, strain elf1, active compounds read low 0.988 | locus YKR026C, strain gcn3, active compounds read low 1 | locus YKR091W, strain srl3, active compounds read low 1 | locus YLL001W, strain dnm1, active compounds read low 1 | locus YLL026W, active compounds read low 1.03 | locus YLL041C, strain sdh2, active compounds read low 1.03 | locus YLR027C, strain aat2, active compounds read low 1.01 | locus YLR113W, strain HOG1, active compounds read low 1 | locus YLR221C, strain rsa3, active compounds read low 1.01 | locus YLR258W, strain gsy2, active compounds read low 0.987 | locus YLR262C, strain YPT6 (second series), active compounds read low 1.03 | locus YLR320W, strain mms22, active compounds read low 1.02 | locus YLR342W, strain FKS1, active compounds read low 1.01 | locus YLR357W, strain rsc2, active compounds read low 1.06 | locus YLR370C, strain arc18, active compounds read low 0.989 | locus YLR384C, strain iki3, active compounds read low 0.999 | locus YML120C, strain ndi1, active compounds read low 1 | locus YMR058W, strain fet3, active compounds read low 1.02 | locus YMR125W, strain sto1, active compounds read low 1.01 | locus YMR129W, active compounds read low 1.01 | locus YMR205C, strain PFK2, active compounds read low 1.02 | locus YMR231W, strain pep5, active compounds read low 1.01 | locus YNL071W, strain lat1, active compounds read low 1.01 | locus YNL183C, strain NPR1, active compounds read low 0.949 | locus YNL209W, strain ssb2, active compounds read low 1 | locus YNL248C, strain rpa49, active compounds read low 1.02 | locus YNL322C, strain KRE1 (second series), active compounds read low 1 | locus YNR049C, strain mso1, active compounds read low 1.01 | locus YOR001W, strain rrp6, active compounds read low 1.04 | locus YOR070C, strain gyp1, active compounds read low 1 | locus YOR080W, strain dia2, active compounds read low 1.01 | locus YOR083W, strain WHI5, active compounds read low 0.975 | locus YOR106W, strain vam3, active compounds read low 0.99 | locus YOR231W, strain MKK1, active compounds read low 0.999 | locus YOR265W, strain rbl2, active compounds read low 0.98 | locus YOR270C, strain vph1, active compounds read low 1.08 | locus YOR290C, strain snf2, active compounds read low 0.988 | locus YPL051W, strain arl3, active compounds read low 1.01 | locus YPL078C, strain atp4, active compounds read low 0.99 | locus YPL106C, strain sse1, active compounds read low 1.01 | locus YPL240C, strain hsp82, active compounds read low 1.01 | locus YPL256C, strain CLN2, active compounds read low 0.978
